This is an account of results in PubChem BioAssay AID2540 (Sanford-Burnham Center for Chemical Genomics, 2010).

Screen size: about 330,000 compounds; about 4,100 (1.2%) were called active. The sample holds actives, similar compounds and a random draw of the others, so the mix is not that of the screen. Values without a mark were called inactive. No stated cut-off is given here; in the data, active means inhibition above about 50%; inactive means the rest.

The target in this assay is Sentrin-specific protease 8 (Homo sapiens) (UniProt Q96LD8). The assay can be described thus: blockers of human SENP8 peptidase activity – biochemical, luminescence, primary screen (AID 2540). To be noted: purified SENP8, Z-RLRGG-aminoluciferin cleavage, at 10 µM, stronger effect = higher value.
Chain of Sentrin-specific protease 8 (Homo sapiens) (Q96LD8 whole entry, looked up): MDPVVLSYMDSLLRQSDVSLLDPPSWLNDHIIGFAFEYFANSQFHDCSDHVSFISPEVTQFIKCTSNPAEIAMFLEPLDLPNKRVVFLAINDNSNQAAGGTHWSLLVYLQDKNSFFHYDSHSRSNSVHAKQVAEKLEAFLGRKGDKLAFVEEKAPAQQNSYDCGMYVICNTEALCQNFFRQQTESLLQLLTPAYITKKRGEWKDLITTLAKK
For `COc1cccc(NC(=O)CSc2nnc(C3CCCCC3)n2N)c1`, the inhibition (commonly the drop in the measured response relative to a control, in per cent) is 6.19%.
Next, `O=[N+]([O-])c1ccc2c(c1)Nc1nc3ccccc3nc1N2`: -4.07%.
As for `COc1ccccc1CCNS(=O)(=O)c1cc2c3c(c1)C(C)C(=O)N3CCC2` (centres undefined), the figure is -8.53%; as for `COc1ccccc1C1=CC(=O)C[C@H](c2ccc(F)cc2)C1`, -4.36%; as for `Cc1ccccc1NCC(=O)N/N=C\c1ccc([N+](=O)[O-])s1`, 33%.
As for `COc1cccc(-c2nc3cc(C)ccc3o2)c1`, the figure is 96.2% (active); as for `CCOC(=O)c1ccc(Nc2cc(C)nc3nc(C)nn23)cc1`, 7.18%; as for `CCOC(=O)C1CCN(S(=O)(=O)c2ccc3c(c2)N(C(C)=O)CCO3)CC1`, -1.03%.
In the case of `CCc1ccc2nc(Nc3ncc(C(C)=O)c(C)n3)nc(C)c2c1`, the inhibition is -7.29%.
With `C/C(=N\NC(=O)CNC(=O)C(c1ccccc1)c1ccccc1)c1ccc(C)cc1`, the inhibition is -7.34%.
As for `CCc1ccc(NC(=O)N2CCc3ccccc3C2)cc1`, the figure is -3.45%.
Next, `c1ccc2sc(NN=C3CCCC3)nc2c1`: 72% (active); `CC(=O)c1ccc(OCCCC(=O)Nc2ccc(C)c(S(=O)(=O)N3CCOCC3)c2)cc1`: 8.63%.
As for `CC(C)(C)c1cc(C(=O)N/N=C/c2ccc([N+](=O)[O-])s2)n[nH]1`, the figure is 20.8%.
`Cc1ccc(-c2nc3ccccc3[nH]2)cc1N`: the inhibition was 87.1% (active).
Next, `Cc1cc(=O)n2[nH]c(-c3cccc(Cl)c3)cc2n1`: -14%.
Next, `Cc1cc(=O)[nH]c(N/N=C/c2ccc3c(c2)OCCO3)n1`: -1.24%.
As for `O=C(c1ccco1)N1CCN(C(=O)c2cc(-c3ccccc3F)no2)CC1`, the inhibition was 3.2%.
For `COc1ccc(-c2ccc(OC(=O)NC3CCS(=O)(=O)C3)cc2)cc1` (centres undefined), the inhibition is -13.5%.
As to `N#Cc1c(N)sc2c1CCN(C(=O)OCc1ccccc1)C2`, the inhibition was 2.15%.
As for `CCOc1ccccc1N1C(=O)CC(Sc2nccc(C)n2)C1=O` (centres undefined), the inhibition is 1.56%.
As to `CCC1Nc2ncnc(N3CCN(c4ccccc4)CC3)c2N(Cc2ccc(Cl)cc2)C1=O` (centres undefined), the inhibition is -14%.
As for `COCC(C)NC(=O)COc1nncc2ccccc12` (centres undefined), the figure is -1.01%; as for `COc1ccc(C(=O)OCC(=O)c2cc(C)n(CC3CCCO3)c2C)cc1[N+](=O)[O-]` (centres undefined), -17.7%.
As for `COc1ccc(C(=O)COC(=O)c2ccc([N+](=O)[O-])s2)cc1OC`, the figure is 61.6% (active); as for `Clc1ccc(-n2nnnc2-c2cnc(-c3ccccn3)nc2-c2cccs2)cc1`, -4.12%; as for `CCOc1ccc(S(=O)(=O)N/N=C(\C)c2ccc(Cl)c(Cl)c2Cl)cc1`, 1.79%.
Next, `COc1ccc(OCC(=O)NCCS(=O)(=O)N2CCN(c3ccc(F)cc3)CC2)cc1`: 1.89%; `COc1ccccc1OCC(=O)O/N=C(\N)c1ccccn1`: -6.27%.
Turning to `O=C(/C=C/c1ccco1)Nc1ccc(Oc2ccccc2)cc1`, the inhibition is 58.9% (active).
As for `C[C@@H]1CC[C@]2(O[C@@H](CCO)C[C@H](O)[C@H]2O)O1`, the figure is 1.7%; as for `CC1=C2C(=O)OC(c3ccoc3)C2(C)CCC1` (centres undefined), -1.03%.
On to `Fc1cccc(Cl)c1COc1ccc(-c2nnco2)cc1`, for which the inhibition is -0.803%.
`CC(=O)NNc1cc(=O)c2c(=O)n(C)c(=O)n(C)c2[nH]1`: the inhibition is 5.83%.
As for `O=C(C1CCN(C2CCN(Cc3ccc4cc(F)ccc4n3)CC2)CC1)N1CCCC1`, the figure is -5.41%; as for `Cc1cc(N2CCOCC2)nc(-c2ccc(Br)cc2)n1`, -13.3%.
Next, `Cc1cc(=O)oc2c(C(=O)c3ccccc3)c(OCC(N)=O)ccc12`: 5.39%; `Fc1ccc2nc(N3CCCCC3)sc2c1`: 72.2% (active).
For the compound `CC(=O)Nc1cccc(C(=O)OCC(=O)c2ccc3c(c2)OCO3)c1`, the inhibition was 67.1% (active).
With `Cc1ccc(NC(=O)c2cc(-c3ccccc3O)n[nH]2)cc1C`, the inhibition is -13.8%.
Turning to `COc1ccccc1CNC(=O)CSc1nc(=O)n(Cc2ccncc2)c2c1CCC2`, the inhibition was -3.51%.
Next, `CCc1noc(C)c1C(=O)Nc1nc(-c2ccccc2)cs1`: -12.4%; `Nc1nc(NCC(=O)O)nc(N2CCCCCC2)c1[N+](=O)[O-]`: -1.61%.
For `CCN1C(=O)c2cccc3c(N)ccc1c23`, the inhibition was 83.8% (active).
`Cc1cc(C)c(NC(=S)N2CCCC2C(=O)O)c(C)c1` (centres undefined): the inhibition is -2.97%.
As to `Cc1ccc(-c2nc(CSCC(=O)NC3CCN(Cc4ccccc4)CC3)c(C)o2)cc1`, the inhibition is -1.87%.
For the compound `COc1ccc(C(=O)Nc2ccc(C3(C#N)CCCC3)cc2)cc1OC`, the inhibition was 92.8% (active).
For `c1ccc(-n2nc3ccccc3n2)cc1`, the inhibition was -19.2%.
Next, `Cc1ccc(C)c(NC(=O)CSc2nc3c(oc4ccccc43)c(=O)n2-c2ccccc2)c1`: -0.496%.
Next, `Cc1cc(C(=O)N/N=C/c2ccc(N3CCOCC3)cc2)c(C)o1`: 84.5% (active); `CSc1sc(C(=O)NC(=O)NCc2cccnc2)c(C)c1-c1ccon1`: 4.14%.
Next, `COC(=O)c1ccc(NCC(=O)N2CCCCCC2)cc1`: -5.06%.
As for `NC1=NC(=O)C(Cc2cccc(Cl)c2)S1` (centres undefined), the inhibition was -2.31%.
As for `O=C(NCc1cccnc1)c1cccc(-c2cc3ccccc3oc2=O)c1`, the figure is -8.55%.
As for `CC(=O)c1ccc(NC(=O)c2ccc3c(Cl)c4c(nc3c2)CCCC4)cc1`, the inhibition was -0.476%.
Take `Cc1ccc2nc(N3CCN(C(=O)c4ccco4)CC3)sc2c1`: the inhibition is -13.8%.
Next, `C=CCOc1ccc(/C=C2\SC(=S)N(CCC(=O)O)C2=O)cc1`: 97.6% (active); `O=C(NCCc1cccc(F)c1)C1CCCN(c2nc3ccccc3s2)C1` (centres undefined): 12.2%.
As to `CNS(=O)(=O)c1ccc(NC(=O)Nc2ccc3c(c2)OCO3)cc1`, the inhibition was -9.35%.
As to `COc1cccc(C(=O)Nc2nnc(S(=O)(=O)N3CCCCC3)s2)c1`, the inhibition was -11%.
Next, `Cc1cccc(NC(=O)/C=C/c2ccc3c(c2)OCO3)n1`: 73.5% (active); `O=S(=O)(c1cccs1)N1CCc2ccccc2C1`: -2.48%.
Next, `Cc1nnc2n1N=C(c1ccccc1)CS2`: 1.54%.
As for `CCN1CCCC1CNC(=O)Cn1cnc2ccc(S(=O)(=O)N3CCC(C)CC3)cc2c1=O` (centres undefined), the figure is 3.55%; as for `Cc1ccc(-n2ncc3c(Nc4cccc(C(=O)O)c4)ncnc32)cc1`, 90.4% (active).
With `C/C(=N\NC(=O)c1ccc(C)cc1)C1C(=O)c2ccccc2C1=O`, the inhibition is 86.8% (active).
Next, `CC(NC(=O)Nc1cccc([N+](=O)[O-])c1)c1ccc2c(c1)OCO2` (centres undefined): -0.051%.
In the case of `Fc1ccc2nc(-c3ccccc3)nc(SCc3nnc(-c4ccccc4)o3)c2c1`, the inhibition was 9.5%.
Next, `CCC(C)(C)c1ccc(Oc2ccc(NC(=O)COC(=O)C3=COCCO3)cc2)cc1`: -2.31%; `Brc1ccc2nc(N3CCCC3)sc2c1`: 85.2% (active); `COc1ccc(OC)c2sc(NC(=O)C3COc4ccccc4O3)nc12` (centres undefined): -14.6%.
Next, `CC(C)Cn1c(SCC(=O)Nc2ccc(Cl)cc2F)nc(O)cc1=O`: 0.222%.
On to `Cc1ccc(-c2cn(S(=O)(=O)c3cccc([N+](=O)[O-])c3)nc2N)cc1`, for which the inhibition is -7.7%.
As for `COc1ccc(-c2cn3ccc(C)cc3n2)cc1`, the figure is 95.5% (active); as for `CCn1cc(CN2CCC(C(=O)Nc3cccc(-c4cccc(Cl)c4)c3)CC2)c(C)n1`, -6.83%; as for `COc1ccc(SCCN2CCN(CC(C)C)CCC2=O)cc1`, 5.29%.
As for `COc1ccc(N(CC(=O)N/N=C/c2cccc3c2OCCO3)S(=O)(=O)c2ccc(NC(C)=O)cc2)cc1`, the inhibition is -14.1%.
Next, `COc1cc(/C=N/NC(=O)CCc2n[nH]c(=O)[nH]c2=O)ccc1O`: 1.52%; `C/C(=N\Nc1nncc2ccccc12)c1ccc(Cl)c([N+](=O)[O-])c1`: 5.46%; `O=C(O)c1ccccc1OCc1ccccc1Cl`: 1.22%.
Next, `O=C(O)c1c(NC(=O)N2CCCC2)sc2c1CCCC2`: -9.81%.
As for `CCOC(=O)C1CCN(S(=O)(=O)c2ccc3c(c2)N(C)C(=O)CC(=O)N3C)CC1`, the figure is 2.4%; as for `Brc1ccccc1CN1CCC(Cc2ccccc2)CC1`, 3.24%; as for `COc1ccc([N+](=O)[O-])cc1-c1nc2ccccc2nc1-c1ccccc1`, 12.3%.
Take `Cn1c(-c2ccco2)nc2cc3ccccc3cc21`: the inhibition was 94.4% (active).
As for `Cc1ccc(CNC(=O)[C@@H](NC(=O)Cc2ccccc2)C(C)C)cc1`, the figure is 2.25%; as for `O=C(Oc1ccc(-c2nc(-c3ccccn3)no2)cc1)c1ccccc1`, 97.3% (active); as for `Clc1ccc(Nc2ccc3ccccc3n2)cc1`, 82.3% (active).
On to `COc1ccc(-n2nnnc2-c2nc3ccccc3s2)cc1`, for which the inhibition was 50.3% (active).
Next, `CC(C)[C@@H]1NC(=O)c2cc([N+](=O)[O-])cc(I)c2NCCC[C@@H](C(=O)NC(CC(=O)O)C(N)=O)NC(=O)[C@H](CO)NC1=O` (some centres undefined): 3.05%; `CCc1ccc(NC(=O)COC(=O)c2cccs2)cc1`: 11.2%.
With `Cc1nc(COc2cc3oc(=O)cc(C)c3cc2Cl)cs1`, the inhibition was -13.3%.
Turning to `Cc1cc(OC(=O)c2ccc(OC(C)C)cc2)c([N+](=O)[O-])c(=O)[nH]1`, the inhibition is 1.33%.
As for `CC(C)(C)C(=O)CSc1ccc(S(=O)(=O)N2CCCC2)cn1`, the inhibition was 0.226%.
